Hits are enriched below; roughly 1.1% of the tested compounds scored in any of these assays.
Menin MLL FP FL: menin-MLL binding inhibition, fluorescein peptide. 290,000 tested, under 10 active. Fluorescence polarization, fluorescein-MLL peptide displacement from menin. FP activity change, % at 61.4 µM; active = well fitted curve in the direction sought with a large enough effect in the polarisation, not every such curve was filed as active; inconclusive = small, poorly fitted or top-dose-only effect, or effect the other way, or a change in a side signal; inactive = no such curve, though single readings can be large or run the other way; the % refers to the polarisation; also: % of control where 0% means no effect
KCNH2 WT inh: inhibitors of human wildtype KCNH2 potassium channel; Q12809; U2OS, BacMam KCNH2, thallium flux FluxOr; active compounds read low; hit rate 0.37% among 340,000; activity change, % at 1.84 µM; AID 720551;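 active = maximum activity change below -70%; inconclusive = maximum activity change between -70% and -50%; inactive = maximum activity change above -50%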; also: % is scaled to controls: 0 for no effect and ±100 for the full control effect
Target sequence (Q12809 whole entry, looked up): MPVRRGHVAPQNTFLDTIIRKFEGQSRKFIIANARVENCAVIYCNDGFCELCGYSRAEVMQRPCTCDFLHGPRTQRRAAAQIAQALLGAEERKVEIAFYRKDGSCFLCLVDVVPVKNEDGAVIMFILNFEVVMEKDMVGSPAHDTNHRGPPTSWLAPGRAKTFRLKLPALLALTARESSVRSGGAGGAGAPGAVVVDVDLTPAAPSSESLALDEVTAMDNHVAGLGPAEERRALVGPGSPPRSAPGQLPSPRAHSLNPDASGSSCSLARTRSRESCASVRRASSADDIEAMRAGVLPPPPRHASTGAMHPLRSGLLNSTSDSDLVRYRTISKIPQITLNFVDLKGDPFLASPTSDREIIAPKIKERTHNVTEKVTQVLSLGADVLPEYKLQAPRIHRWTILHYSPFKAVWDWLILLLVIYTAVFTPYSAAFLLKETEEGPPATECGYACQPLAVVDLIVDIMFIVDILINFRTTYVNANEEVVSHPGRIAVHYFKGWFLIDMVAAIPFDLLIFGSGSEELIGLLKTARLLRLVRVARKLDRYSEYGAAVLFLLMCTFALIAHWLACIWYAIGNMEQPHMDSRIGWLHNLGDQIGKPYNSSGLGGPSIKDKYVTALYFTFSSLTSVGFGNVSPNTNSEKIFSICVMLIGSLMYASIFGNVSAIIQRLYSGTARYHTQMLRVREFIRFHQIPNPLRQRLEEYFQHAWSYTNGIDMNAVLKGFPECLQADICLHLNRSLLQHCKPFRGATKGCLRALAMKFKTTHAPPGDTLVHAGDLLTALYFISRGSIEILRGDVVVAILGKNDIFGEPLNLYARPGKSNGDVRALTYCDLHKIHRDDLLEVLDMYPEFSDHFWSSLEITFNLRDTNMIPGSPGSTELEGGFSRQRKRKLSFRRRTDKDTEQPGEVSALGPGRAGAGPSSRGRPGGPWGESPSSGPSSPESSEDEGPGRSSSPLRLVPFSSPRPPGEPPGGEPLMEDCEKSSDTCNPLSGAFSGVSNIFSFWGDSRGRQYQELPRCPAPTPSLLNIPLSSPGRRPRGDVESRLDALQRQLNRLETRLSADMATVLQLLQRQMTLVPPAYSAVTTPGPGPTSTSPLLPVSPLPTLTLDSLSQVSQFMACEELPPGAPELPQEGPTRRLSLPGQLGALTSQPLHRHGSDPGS
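U2OS cells transduced with wild-type KCNH2 virus are loaded with FluxOr dye for 45 min, and thallium flux is measured in kinetic reads before and after stimulation buffer. Rate constants are normalized to DMSO controls.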
Menin-MLL TR inh: inhibitors of human menin-MLL interaction, mutant MLL peptide. Potency, µM (highest dose often 61.6 µM), for inactives: at the highest dose FP activity change, negative = inhibition, hits mostly inhibitors. AID 1768. O00255. hit rate 0.23% among 270,000. Menin + Texas Red MLL mutant peptide, fluorescence polarization; active = well fitted inhibition curve with a large enough effect in the polarisation, with a control signal flat, not every such curve was filed as active; inconclusive = small, poorly fitted or top-dose-only effect, or effect the other way, or a change in a side signal; inactive = no such curve, though single readings can be large or run the other way; the % refers to the polarisation; also: potency is read from the fitted curve at half-maximal effect; % of control where 0% means no effect
CXXC DNA block: blocks binding of human MLL CXXC domain to DNA. MLL-CXXC / FITC-HOXA9 DNA fluorescence polarization. Potency, µM (highest dose often 115 µM), without a hit: top-dose activity change, negative = inhibition, actives largely listed as inhibitors. hit rate 0.037% among 290,000. AID 2662; active = well fitted inhibition curve with a large enough effect in the polarisation, with a control signal flat, not every such curve was filed as active; inconclusive = small, poorly fitted or top-dose-only effect, or effect the other way, or a change in a side signal; inactive = no such curve, though single readings can be large or run the other way; the % refers to the polarisation; also: potency is read from the fitted curve at half-maximal effect
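Steps: dispense CXXC domain solution (7 uM) → pin compounds or unlabeled HOX-A9 DNA control → 5 min ambient → add FLSN-HOX-A9 solution (50 nM) → spin → 30 min ambient → fluorescence polarization. Tris pH 7.5/NaCl/DTT/BSA buffer.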
KCNH2 3.1 inh: KCNH2 3.1 (human) potassium channel inhibition; activity change, % (tested at about 1.8 µM); hit rate 0.95% among 340,000; U2OS KCNH2 3.1, thallium flux FluxOr; active compounds read low;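 active = maximum activity change below -70%; inconclusive = maximum activity change from -70% to -50%; inactive = maximum activity change above -50%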;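 also: thallium influx rate constant from kinetic fluorescence after stimulation buffer; % is scaled to controls: 0 for no effect and ±100 for the full control effect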
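Channel expression came from 3.1 mutant virus (1.77 x 10^8 /mL) applied to suspended U2OS cells for 4 h. Flux was tracked with FluxOr dye plus Red40 quencher, and kinetic rate constants normalized to controls.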
* hit, by the source's call; ? = inconclusive; nt = no result given; [ ] = another dose, or the depositor's remark.

SMILES	Menin MLL FP FL	KCNH2 WT inh	Menin-MLL TR inh	CXXC DNA block	KCNH2 3.1 inh
Cc1noc(C)c1CSc1nc2sc3c(c2c(=O)n1C)CCCC3	-3.1	7.7	?	-1.8%	-102.0*
COc1ccc(CN2CCC(Cc3ccccc3)CC2)cc1OC	-1.7	26.4	-13.1%	1.5%	0.5
CCCN1C(=O)/C(=C\C=C2/Sc3ccccc3N2CCO)SC1=S	?	-21.4	?	34.0%	-80.9*
N=c1n(Cc2ccc(Cl)cc2)c2ccccc2n1CC(O)COc1ccccc1 (stereo not drawn)	-2.2	?	-15.5%	33.9%	-84.8*
COC(=O)c1ccc(Cn2cnc3c(cnn3-c3ccc(F)cc3)c2=O)o1	0.9	-1.0	5.3%	-10.9%	1.4
CCN(CC(=O)Nc1ccc(NC(C)=O)cc1)C(=O)CSCC(=O)Nc1ccc(C)cc1	nt	3.9	nt	nt	-4.1
CC1=C(C(=O)N(C(C)C)C(C)C)CC(CC(=O)NCc2cccs2)C(=O)N1Cc1ccccc1 (stereo not drawn)	nt	-8.7	nt	nt	-4.7
Cc1ccccc1CCN1CCCC(CN(C)C(=O)C(=O)c2ccco2)C1 (stereo not drawn)	1.1	-1.7	-23.0%	-7.3%	-89.7*
O=S(=O)(Nc1ccc(-c2nc3cccnc3s2)cc1)c1cccs1	3.2	4.5	22.4µM*	14.4%	-10.0
O=C(c1ccc(Br)o1)N1CCN(c2ccc3nnc(-c4ccccc4)n3n2)CC1	1.1	-1.1	-13.0%	3.7%	5.7
Cc1ccc(CN(CC(O)COc2cccc3[nH]cc(C)c23)C(C)(C)C)cc1 (stereo not drawn)	3.1	-7.2	?	-5.5%	-74.2*
Cc1ccc(C2CC(=O)Oc3cc4c(cc32)OCO4)cc1 (stereo not drawn)	1.6[94.6 µM]	nt	?	nt	nt
N#CCC(=O)Nc1ccc(C(=O)OCC(=O)NC(=O)Nc2ccc3c(c2)OCCO3)cc1	nt	-0.3	nt	nt	10.5
N/C(=N\OC(=O)c1ccc2c(c1)OCO2)c1cccc([N+](=O)[O-])c1	0.7	0.6	?	2.6%	26.9
COC(=O)c1ccc(Cn2cnc3c(cnn3-c3ccc(Cl)cc3)c2=O)o1	1.5	-7.5	-0.2%	2.5%	-74.7*
COc1ccc(C(=O)NC2CC2)cc1OC1CCN(Cc2ccc(F)cc2Cl)CC1	nt	-75.0*	nt	nt	-93.5*
CC(C)(C)c1ccc(C(=O)NNc2cc(N3CCCCC3)nc(N3CCCCC3)n2)cc1	-3.3	5.8	-5.2%	8.0%	-13.2
O=C(Cn1nnc(-c2ccc(OCc3ccccc3F)cc2)n1)N1CCOCC1	1.5	24.7	20.9%	-2.0%	-89.6*
O=C(NC1CCN(Cc2ccccc2)CC1)c1ccccc1	-4.9	-4.0	-22.9%	-5.3%	1.2
CCN(CC(=O)Nc1c(F)cccc1F)C(=O)c1cccc(S(=O)(=O)NCc2ccccc2)c1	nt	-219.3*	nt	nt	5.2
COc1ccc(OC)c(C(=O)C(=O)c2cc(OC)ccc2OC)c1	nt	-0.4	nt	nt	14.7
COc1ccc(NC(=O)COC(=O)CCc2ccccc2)c(OC)c1	-3.1	-4.6	-0.3%	0.5%	0.9
c1ccc(-c2nc3nonc3c3nc4ccccc4n23)cc1	-3.7	5.3	-20.0%	0.5%	-79.8*
CC1CCC(N2CCN(c3ccc([N+](=O)[O-])cc3)CC2)CC1 (stereo not drawn)	-13.8	?	?	4.9%	-111.6*
CCOC(=O)C1CCCN(CC(O)COC(c2ccccc2)c2ccccc2)C1 (stereo not drawn)	0.8	-76.9*	-20.9%	1.6%	-96.2*
SMILES	Menin MLL FP FL	KCNH2 WT inh	Menin-MLL TR inh	CXXC DNA block	KCNH2 3.1 inh
OC[C@@H]1OC(O)[C@@H](O)[C@H](O)[C@@H]1O (stereo partly drawn)	-5.0	nt	5.2%	nt	nt
COc1ccc(S(=O)(=O)NCC(=O)N(CC(=O)NCC2CCCO2)c2c(C)cccc2C)cc1 (stereo not drawn)	0.1	2.0	?	1.8%	-73.7*
CC(C)CN1CCC(=O)N(C(CSc2ccc(Br)cc2)Cc2ccccc2)CC1 (stereo not drawn)	0.6	nt	?	nt	nt
COCCNC(=O)CCc1nc2cccnc2n1Cc1ccc(OC)cc1	5.7	4.8	-0.4%	14.7%	-0.3
COc1cccc(CNC(=O)c2ccc(CS(=O)Cc3ccccc3Cl)o2)c1 (stereo not drawn)	nt	-6.5	nt	nt	-81.2*
COc1ccccc1N1CCN(CCNC(=O)Nc2cccc(C)c2C)CC1	3.1	-124.0*	-13.7%	?	-35.1
CCOc1ncccc1C(=O)NCc1ccc(OC)c(OC)c1	7.7	-5.8	-14.3%	-1.8%	-102.2*
COc1ccc(NC(=O)N2CCc3nc(COc4ccccc4)c4c(c3C2)CO[C@@H](C)C4)cc1	-0.2[11.7 µM]	nt	-8.6%[11.7 µM]	nt	nt
Cc1ccc(S(=O)(=O)Nc2cc(-c3ccccc3)nn2C)cc1	0.3	-5.4	nt	-10.0%	-28.8
COc1ccccc1C(=O)Nc1ccnn1C1CCN(CCCC2CCCC2)CC1	0.9	-142.5*	?	-7.8%	-113.7*
CCN1C(=NCCc2ccc(Br)cc2)N[C@@H](c2ccccc2)[C@H](C(=O)OC)[C@H]1C	-5.4	-13.3	-14.0%	?	-79.0*
COc1ccc(S(=O)(=O)NCC(=O)N(CC(=O)NCC2CCCO2)Cc2ccccc2)cc1 (stereo not drawn)	0.2	-10.5	-14.7%	-0.8%	-2.7
O=C(NNc1cc(N2CCCC2)nc(N2CCCC2)n1)c1ccc([N+](=O)[O-])cc1	-2.9	-40.8	?	-2.0%	-90.3*
Oc1ccccc1CNc1cnc2ccccc2c1	-0.5	-11.1	10.7%	-2.2%	24.2
CC(C)CCN1C(Nc2ccccc2)=NC[C@@H]1Cc1ccccc1	0.2	4.8	-16.3%	12.6%	-0.2
CCC(C)c1ccc(NC(=O)NCc2cccnc2)cc1 (stereo not drawn)	6.0	0.9	16.1%	?	16.1
C=CCn1c(SCc2c(C)noc2C)nc2sc3c(c2c1=O)CCCC3	-1.3	-6.7	-14.1%	-7.5%	-0.7
Cc1ccc(SCCNC(=O)c2ccc(CN3CCOCC3)cc2)cc1	-5.2	9.5	-1.3%	4.9%	-3.5
CC(C)(C)OC(=O)NC(NC(=O)OCC1c2ccccc2-c2ccccc21)C(=O)O (stereo not drawn)	-28.5	nt	-13.9%	nt	nt
COc1cccc(-c2cc(C(=O)Nc3ccc(OC)c(OC)c3)no2)c1	0.3	-26.8	20.1%	7.7%	13.0
CC(C)C[C@@H](CC(=O)N[C@@H](CCCN)CC(=O)N[C@@H]1CCNC[C@H]1C(=O)N[C@H](CC(=O)N[C@@H](CCC(=O)O)CC(=O)O)CC(C)C)NC(=O)[C@@H]1CCCC[C@H]1N	-2.3	nt	-10.0%	nt	nt
Cc1cc(C)n(CC(C)C(=O)O)n1 (stereo not drawn)	-1.4	2.2	3.5%	0.5%	-8.7
Cc1cc2nc(C3CCN(CC4COc5ccccc5O4)CC3)[nH]c2cc1C (stereo not drawn)	-1.5	-72.8*	-0.1%	6.8%	-78.7*
COc1ccc(CCN(C)CC(O)COC(c2ccc(F)cc2)c2ccc(F)cc2)cc1OC (stereo not drawn)	-0.4	-144.0*	?	4.5%	-112.1*
CC(C)(C)NS(=O)(=O)c1ccc(OCC(=O)NCC2CCCO2)cc1 (stereo not drawn)	nt	28.0	nt	nt	-4.6
